Bioassay records as filed in PubChem.
Fluor 339 460 – intrinsic fluorescence of library compounds, ex339/em460 – biochemical, MLSMR library, data from DPM-DC assay, artefact control, profiling panel; compound autofluorescence, ex339/em460 nm, NADH buffer; hits give high values; 1 = no-compound wells, NADH background; AID 709, 2007; fluorescence fold increase at 10 µM; actives 5.5% (n = 65,000);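 active = at 10 µM, mean starting fluorescence two-fold or more over control wells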;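 also: signal is the first read of a kinetic run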
A340 absorber – compound light absorbance at 340 nm, profiling panel, artefact control, biochemical, MLSMR library, data from PS, PMK, MK assays; compound absorbance at 340 nm, fold over control; fold change at 10 µM; 65,000 tested, under 10 active; AID 708, 2007;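 active = at 10 µM dose, initial 340 nm absorbance at least 2 fold that of control wells; inactive = change under 2 fold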;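 also: initial absorbance extrapolated from kinetic A340 decline of NADH oxidation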
DPM-DC inhibit – S. pneumoniae DPM-DC inhibitors, primary screen, biochemical, PK/LDH-coupled NADH fluorescence | purified DPM-DC | calls only at 10 µM | actives 0.49% (n = 65,000);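 active = the 320 compounds with the highest percent inhibition in the single-dose primary screen, excluding strongly autofluorescent ones, cut at about 32% in these data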;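 also: kinetic rate of NADH fluorescence loss reporting ADP formed by the decarboxylase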
NADH enzymes – inhibitors of PK/LDH coupling enzymes, profiling panel, artefact control, biochemical, MLSMR library | actives 0.02% (n = 65,000) | coupled PK/LDH NADH assays, four targets | AID 774, 2007 | IC50, µM (top dose mostly 10 µM);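 active = single-dose screening hits from any of four coupled enzyme assays that gave an IC50 when retested across doses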;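 also: the DPM-DC format reads NADH fluorescence rather than 340 nm absorbance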
Spn PMK inh – S. pneumoniae PMK inhibitors, primary screen, biochemical, mevalonate pathway, pilot trial included; actives 0.49% (n = 65,000); phosphomevalonate kinase (Streptococcus pneumoniae D39); AID 539, 2006; inhibition, % at 10 µM; purified PMK, PK/LDH-coupled NADH absorbance 340 nm;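 active = top-ranked compounds by inhibition in the single 10 µM screen, taking a fixed number of the strongest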
Spn MK inh – S. pneumoniae MK inhibitors, primary screen, biochemical, PK/LDH-coupled NADH absorbance; inhibition, % at 10 µM; actives 0.48% (n = 65,000); AID 555, 2006; mevalonate kinase [Streptococcus pneumoniae D39]; purified MK, PK/LDH-coupled NADH absorbance 340 nm;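 active = ranked among the strongest by inhibition in the single 10 µM screen, a fixed top-ranked set picked for dose follow-up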
Numbers stand for hits; i = inactive; nt = no result given; + = active, no number. This is a sample that favours compounds with a hit; in the whole collection about 6.3% have one here.

SMILES	Fluor 339 460	A340 absorber	DPM-DC inhibit	NADH enzymes	Spn PMK inh	Spn MK inh
COc1ccc(N2CCN(Cc3cc(=O)oc4c3ccc3ccccc34)CC2)cc1	i	i	i	i	i	i
O=C(O)C(Cc1cc2ccccc2[nH]1)N1C(=O)C2CC=C(Cl)CC2C1=O (stereo not given)	i	i	i	i	i	i
CCCOc1ccc(-c2nnn(CC(=O)Nc3cccc(C(=O)OC)c3)n2)cc1	i	i	i	i	26.0	i
CC(Oc1ccc2oc(-c3ccccc3)c(C(=O)O)c2c1)C(=O)O (stereo not given)	2.4	i	nt	i	i	i
CCN(CC)S(=O)(=O)c1cccc2cc(C(=O)O)c(O)cc12	2.1	i	i	i	i	i
COc1ccc(-c2cc(C(F)(F)F)nc(N3CCOCC3)n2)cc1OC	i	i	i	i	i	i
CCCCN(C)CCNC(=O)c1c[nH]c2ccc(S(=O)(=O)N(CC)CC)cc2c1=O	3.17	i	i	i	i	i
COc1ccc(N2CCN(C(=O)c3cn(C)c(=O)c4c3c3ccccc3n4C)CC2)cc1	i	i	i	i	i	i
COc1ccc2cc3cc(C(=O)NCCN4CCN(c5ccccc5F)CC4)oc3nc2c1	5.06	i	nt	i	i	i
CCOC(=O)c1sc2nc(NC(=O)C3CCCCC3)sc2c1C	i	i	i	i	i	i
Cc1nnc2sc(-c3ccc(-c4ccc(Cl)c(C(F)(F)F)c4)o3)nn12	3.71	i	nt	i	i	i
CCCn1c(=NC(=O)c2ccco2)c(C(=O)OCC)cc2c(=O)n3ccccc3nc21	3.84	i	nt	i	i	i
COc1ccc(-c2nc(N)n(C(C)=O)n2)cc1	i	i	i	i	i	i
COc1ccccc1NC(=O)NCCCN1CCN(c2cccc(Cl)c2)CC1	i	i	i	i	i	i
CCOC(=O)c1c(C)nc2c(c1C)/C(=N/O)CC(C)(C)C2	i	i	i	i	i	i
OC(CNCCc1ccccc1)c1ccccc1 (stereo not given)	i	i	i	i	i	i
COC(=O)c1ccc2c(c1)N(Cc1nc(-c3ccc(Cl)cc3)oc1C)C(=O)C1CCCN21 (stereo not given)	3.74	i	i	i	i	i
Cn1c2ccccc2c2cnn(CC(=O)N3CCN(c4ncccn4)CC3)c(=O)c21	i	i	i	i	25	i
Cc1cc(=O)oc2ccc(OCC(=O)N3CCc4ccccc43)cc12	i	i	i	i	i	i
Cc1cc(C)c2c(N)c(C(=O)Nc3nccs3)sc2n1	2.1	i	nt	i	i	i
CCC(C)(C)n1nnnc1CN(Cc1ccc(Cl)cc1)Cc1ccco1	i	i	i	i	i	i
COc1ccc(-c2c(C)nn3c(N4CCN(Cc5ccccc5)CC4)cc(C)nc23)cc1OC	i	i	i	i	i	i
COc1ccc(NC(=O)N(C2CCCCC2)C(C)c2cccnc2)c(OC)c1 (stereo not given)	i	i	i	i	i	i
CCOc1ccc(-c2nc(C#N)c(NC3CC3)o2)cc1	3.8	i	nt	i	i	i
Cn1c(-c2ccccc2)cc(=O)c2ccccc21	i	i	i	i	i	i
SMILES	Fluor 339 460	A340 absorber	DPM-DC inhibit	NADH enzymes	Spn PMK inh	Spn MK inh
O=C(Nc1cccc2c1C(=O)NC2=O)c1ccc(S(=O)(=O)N2CCCC2)cc1	2.3	i	i	i	i	i
CCC(Sc1ccc2nnc(-c3ccc(F)cc3)n2n1)C(=O)O (stereo not given)	2	i	i	i	i	i
CCCCc1cc(=O)oc2c(CN3CCCC3)c(O)ccc12	2.4	i	nt	i	i	i
Cn1nc(-c2ccc(Cl)cc2)c2cc(C(=O)N3CCN(C(=O)c4ccco4)CC3)sc21	i	i	i	i	i	i
CCOCC(=O)Nc1cc(-c2cn3cccnc3n2)ccc1C	5.3	i	nt	i	i	i
CC(=O)Oc1ccc2c(C)cc(=O)[nH]c2c1	i	i	i	i	i	i
CS(=O)(=O)CCC(C(=O)n1nnc2ccccc21)N1C(=O)c2ccccc2C1=O (stereo not given)	i	i	i	i	i	i
